Holding throughout (assay): DAPPL (digital affinity profiling via proximity ligation, sequencing); 10 mM Tris-HCl pH 7.5, 50 mM NaCl, 1 mM DTT, 4% glycerol, room temperature, 30 min; GST-TFs on glutathione beads, 16-mer random dsDNA library, 0.1% formaldehyde crosslink after washing; high values mean tight binding
One assay addresses T1, FEV (Homo sapiens, UniProt Q99581 1-238).
T1 sequence: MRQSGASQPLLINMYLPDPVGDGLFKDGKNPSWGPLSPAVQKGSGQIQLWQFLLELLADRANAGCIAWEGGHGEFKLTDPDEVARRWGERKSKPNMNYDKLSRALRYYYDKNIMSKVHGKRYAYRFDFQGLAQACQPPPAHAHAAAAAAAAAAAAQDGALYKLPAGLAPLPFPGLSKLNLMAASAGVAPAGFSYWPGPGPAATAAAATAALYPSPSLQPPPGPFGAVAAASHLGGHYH
Particulars: protein: recombinant; tags: N-terminal GST; dsDNA, one strand shown. The method in brief:
(§1)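 Binding signal is given per hexamer as its read frequency for a factor divided by its frequency in the tag-only sample. GST-fused human transcription factors were expressed in yeast, captured on glutathione beads, barcoded with DNA and pooled with that sample, then incubated with 200 nmole of a 16-mer random double-stranded DNA library in Tris/NaCl/DTT/glycerol buffer for 30 min at room temperature. The pools were then washed, crosslinked, proximity-ligated, amplified by PCR and sequenced on an Illumina NextSeq500.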

The target of another assay is ETV5 (Homo sapiens, UniProt P41161 1-510). To be noted: protein: recombinant; tags: N-terminal GST; dsDNA, one strand shown. The method in brief: as §1
Another assay deals with HSF1 (Homo sapiens, UniProt Q00613 1-529). To be noted: protein: recombinant; tags: N-terminal GST; chain copies: 3; dsDNA, one strand shown. Put shortly:
as §1

A further assay concerns the target T2, SPIC (Homo sapiens, UniProt Q8N5J4 1-248).
T2 sequence: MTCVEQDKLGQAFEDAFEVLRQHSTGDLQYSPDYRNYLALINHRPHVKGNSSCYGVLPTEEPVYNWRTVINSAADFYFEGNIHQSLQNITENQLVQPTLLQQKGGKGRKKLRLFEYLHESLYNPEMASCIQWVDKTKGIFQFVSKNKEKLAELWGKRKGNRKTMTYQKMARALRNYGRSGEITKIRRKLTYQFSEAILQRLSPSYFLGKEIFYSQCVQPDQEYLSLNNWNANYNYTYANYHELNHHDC
To be noted: protein: recombinant; tags: N-terminal GST; dsDNA, one strand shown. The method in brief:
as §1

The target in the next assay is ELF4 (Homo sapiens, UniProt Q99607 1-663). Particulars: protein: recombinant; tags: N-terminal GST; dsDNA, one strand shown. The method in brief: as §1
The next assay has as its target T3, ELK4 (Homo sapiens, UniProt P28324-2 1-405).
T3 sequence: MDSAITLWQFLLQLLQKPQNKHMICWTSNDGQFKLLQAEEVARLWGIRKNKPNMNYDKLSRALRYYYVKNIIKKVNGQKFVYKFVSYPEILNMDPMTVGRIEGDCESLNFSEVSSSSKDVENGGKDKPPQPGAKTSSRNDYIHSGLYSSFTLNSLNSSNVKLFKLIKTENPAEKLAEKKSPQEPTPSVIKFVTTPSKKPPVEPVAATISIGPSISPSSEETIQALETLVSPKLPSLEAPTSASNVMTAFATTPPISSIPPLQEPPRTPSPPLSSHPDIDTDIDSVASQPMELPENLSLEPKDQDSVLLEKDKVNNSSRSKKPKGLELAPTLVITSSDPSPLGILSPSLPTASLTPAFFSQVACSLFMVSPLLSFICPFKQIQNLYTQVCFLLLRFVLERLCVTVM
To be noted: protein: recombinant; tags: N-terminal GST; dsDNA, one strand shown. Put shortly:
as §1

The next assay deals with T4, ETV2 (Homo sapiens, UniProt O00321 1-342).
T4 sequence: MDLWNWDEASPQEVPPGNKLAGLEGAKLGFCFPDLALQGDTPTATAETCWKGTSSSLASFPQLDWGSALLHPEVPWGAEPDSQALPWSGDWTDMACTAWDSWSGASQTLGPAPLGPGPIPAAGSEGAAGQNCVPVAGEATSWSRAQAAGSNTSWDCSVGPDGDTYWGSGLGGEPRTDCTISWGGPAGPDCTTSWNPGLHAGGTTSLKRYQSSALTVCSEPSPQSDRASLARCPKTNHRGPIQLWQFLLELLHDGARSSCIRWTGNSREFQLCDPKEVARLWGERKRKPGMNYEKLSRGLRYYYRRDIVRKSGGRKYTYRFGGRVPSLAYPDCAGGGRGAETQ
To be noted: protein: recombinant; tags: N-terminal GST; dsDNA, one strand shown. The method in brief:
as §1

A further assay concerns the target T5, ELF3 (Homo sapiens, UniProt P78545 1-371).
T5 sequence: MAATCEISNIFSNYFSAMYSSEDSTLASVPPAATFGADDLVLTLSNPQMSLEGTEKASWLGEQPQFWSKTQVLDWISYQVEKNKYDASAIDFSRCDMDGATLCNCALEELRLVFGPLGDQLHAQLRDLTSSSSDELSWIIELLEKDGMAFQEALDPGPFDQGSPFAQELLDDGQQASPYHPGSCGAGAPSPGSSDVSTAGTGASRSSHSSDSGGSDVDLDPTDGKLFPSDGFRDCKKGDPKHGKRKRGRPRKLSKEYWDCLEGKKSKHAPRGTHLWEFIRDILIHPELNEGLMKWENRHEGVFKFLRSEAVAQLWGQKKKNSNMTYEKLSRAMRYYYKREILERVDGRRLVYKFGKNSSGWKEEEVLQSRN
Particulars: protein: recombinant; tags: N-terminal GST; dsDNA, one strand shown. The method in brief:
as §1

The target of the next assay is CRX (Homo sapiens, UniProt O43186 1-299). Particulars: protein: recombinant; tags: N-terminal GST; dsDNA, one strand shown. Put shortly: as §1
A further assay deals with ETV1 (Homo sapiens, UniProt P50549 1-477). To be noted: protein: recombinant; tags: N-terminal GST; dsDNA, one strand shown. Put shortly: as §1
Another assay addresses T6, ERF (Homo sapiens, UniProt P50548 1-548).
T6 sequence: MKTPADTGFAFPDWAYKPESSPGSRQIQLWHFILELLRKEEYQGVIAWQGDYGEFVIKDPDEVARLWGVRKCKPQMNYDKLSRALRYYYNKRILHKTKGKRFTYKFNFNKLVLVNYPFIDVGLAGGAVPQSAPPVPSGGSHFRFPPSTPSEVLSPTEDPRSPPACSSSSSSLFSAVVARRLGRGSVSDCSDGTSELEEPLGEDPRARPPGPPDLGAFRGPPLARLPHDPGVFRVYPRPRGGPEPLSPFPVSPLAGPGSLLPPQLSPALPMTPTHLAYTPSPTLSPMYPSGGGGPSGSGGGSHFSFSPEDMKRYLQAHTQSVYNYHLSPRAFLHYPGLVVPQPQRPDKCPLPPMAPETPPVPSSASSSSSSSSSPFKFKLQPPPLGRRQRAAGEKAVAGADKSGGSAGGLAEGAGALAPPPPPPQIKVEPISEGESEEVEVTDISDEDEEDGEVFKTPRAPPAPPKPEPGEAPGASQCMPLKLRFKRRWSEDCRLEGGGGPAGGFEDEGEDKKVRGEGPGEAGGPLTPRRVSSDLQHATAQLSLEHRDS
To be noted: protein: recombinant; tags: N-terminal GST; dsDNA, one strand shown. The method in brief:
as §1

The target of a further assay is T7, ETV3L (Homo sapiens, UniProt Q6ZN32 1-361).
T7 sequence: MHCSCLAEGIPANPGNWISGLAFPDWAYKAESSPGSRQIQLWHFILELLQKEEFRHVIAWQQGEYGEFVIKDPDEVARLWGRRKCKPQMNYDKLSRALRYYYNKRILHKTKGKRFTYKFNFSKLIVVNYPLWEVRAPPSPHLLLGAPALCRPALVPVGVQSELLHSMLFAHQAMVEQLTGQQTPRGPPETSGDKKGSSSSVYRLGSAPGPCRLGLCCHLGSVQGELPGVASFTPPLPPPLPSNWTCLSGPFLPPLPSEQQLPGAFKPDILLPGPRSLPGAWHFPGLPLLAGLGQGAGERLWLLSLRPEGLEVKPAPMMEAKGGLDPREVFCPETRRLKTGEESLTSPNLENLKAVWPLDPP
To be noted: protein: recombinant; tags: N-terminal GST; dsDNA, one strand shown. The method in brief:
as §1

The target of a further assay is T8, ETS2 (Homo sapiens, UniProt P15036 1-469).
T8 sequence: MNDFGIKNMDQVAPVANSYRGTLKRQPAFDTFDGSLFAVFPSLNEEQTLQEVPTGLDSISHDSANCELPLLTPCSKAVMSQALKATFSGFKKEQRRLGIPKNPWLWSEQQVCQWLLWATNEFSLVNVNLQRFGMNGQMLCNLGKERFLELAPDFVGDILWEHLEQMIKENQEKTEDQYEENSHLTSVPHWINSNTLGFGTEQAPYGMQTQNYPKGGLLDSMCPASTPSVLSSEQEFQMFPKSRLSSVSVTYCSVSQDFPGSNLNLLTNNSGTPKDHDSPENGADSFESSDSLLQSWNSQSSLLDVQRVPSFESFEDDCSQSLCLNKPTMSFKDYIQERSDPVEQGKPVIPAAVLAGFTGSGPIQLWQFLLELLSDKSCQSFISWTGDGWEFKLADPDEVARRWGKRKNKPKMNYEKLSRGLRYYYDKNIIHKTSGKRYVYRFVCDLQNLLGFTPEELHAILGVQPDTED
Particulars: protein: recombinant; tags: N-terminal GST; dsDNA, one strand shown. The method in brief:
as §1

The target of another assay is T9, SPDEF (Homo sapiens, UniProt O95238 1-335).
T9 sequence: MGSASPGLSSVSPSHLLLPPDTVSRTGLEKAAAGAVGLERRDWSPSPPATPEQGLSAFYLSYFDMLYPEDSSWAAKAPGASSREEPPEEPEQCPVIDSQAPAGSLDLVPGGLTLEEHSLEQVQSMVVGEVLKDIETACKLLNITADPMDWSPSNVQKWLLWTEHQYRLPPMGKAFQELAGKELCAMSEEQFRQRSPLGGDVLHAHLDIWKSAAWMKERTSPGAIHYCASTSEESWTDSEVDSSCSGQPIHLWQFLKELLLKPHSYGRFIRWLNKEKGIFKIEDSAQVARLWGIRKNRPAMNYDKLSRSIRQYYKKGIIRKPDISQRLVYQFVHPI
Particulars: protein: recombinant; tags: N-terminal GST; dsDNA, one strand shown. Put shortly: as §1

For a further assay, the target named is T10, ETV7 (Homo sapiens, UniProt Q9Y603 1-341).
T10 sequence: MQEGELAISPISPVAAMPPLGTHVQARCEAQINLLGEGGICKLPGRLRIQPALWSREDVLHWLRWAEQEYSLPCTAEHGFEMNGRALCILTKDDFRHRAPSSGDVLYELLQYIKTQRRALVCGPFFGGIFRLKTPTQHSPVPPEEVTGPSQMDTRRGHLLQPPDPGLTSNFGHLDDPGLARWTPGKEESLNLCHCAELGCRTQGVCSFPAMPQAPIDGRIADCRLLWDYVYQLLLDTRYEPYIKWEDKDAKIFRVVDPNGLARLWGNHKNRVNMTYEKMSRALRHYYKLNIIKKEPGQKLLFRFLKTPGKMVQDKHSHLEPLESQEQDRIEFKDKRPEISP
To be noted: protein: recombinant; tags: N-terminal GST; dsDNA, one strand shown. The method in brief:
as §1

The next assay addresses T11, ELF5 (Homo sapiens, UniProt Q9UKW6-2 1-255).
T11 sequence: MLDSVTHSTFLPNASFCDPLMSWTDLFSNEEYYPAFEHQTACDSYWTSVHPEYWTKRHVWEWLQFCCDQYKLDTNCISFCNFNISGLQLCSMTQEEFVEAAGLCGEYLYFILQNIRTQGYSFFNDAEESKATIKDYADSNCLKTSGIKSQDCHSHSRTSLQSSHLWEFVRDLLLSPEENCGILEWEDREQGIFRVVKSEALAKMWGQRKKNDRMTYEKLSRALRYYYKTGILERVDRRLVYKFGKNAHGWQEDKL
To be noted: protein: recombinant; tags: N-terminal GST; dsDNA, one strand shown. The method in brief: as §1

In a further assay the target is T12, ETV3 (Homo sapiens, UniProt P41162-2 1-143).
T12 sequence: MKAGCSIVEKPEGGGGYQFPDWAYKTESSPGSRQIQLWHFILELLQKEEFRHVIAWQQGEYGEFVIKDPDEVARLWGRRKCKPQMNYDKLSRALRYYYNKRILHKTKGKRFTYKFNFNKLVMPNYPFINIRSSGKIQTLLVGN
Particulars: protein: recombinant; tags: N-terminal GST; dsDNA, one strand shown. The method in brief: as §1

The target in another assay is ETV6 (Homo sapiens, UniProt P41212 1-452). To be noted: protein: recombinant; tags: N-terminal GST; dsDNA, one strand shown. Put shortly:
as §1

This is an account of results in publication PMC7862700, “An all-to-all approach to the identification of sequence-specific readers for epigenetic DNA modifications on cytosine”.

Sequence of CRX (O43186 whole entry): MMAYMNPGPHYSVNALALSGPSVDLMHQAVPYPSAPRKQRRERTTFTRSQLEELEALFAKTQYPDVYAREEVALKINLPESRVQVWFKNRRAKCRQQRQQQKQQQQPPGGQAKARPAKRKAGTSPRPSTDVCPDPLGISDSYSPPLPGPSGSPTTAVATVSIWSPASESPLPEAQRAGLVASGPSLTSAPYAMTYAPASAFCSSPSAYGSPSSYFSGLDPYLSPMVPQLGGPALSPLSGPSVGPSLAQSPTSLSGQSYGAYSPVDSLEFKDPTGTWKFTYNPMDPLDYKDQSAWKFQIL
Sequence of ETV1 (P50549 whole entry): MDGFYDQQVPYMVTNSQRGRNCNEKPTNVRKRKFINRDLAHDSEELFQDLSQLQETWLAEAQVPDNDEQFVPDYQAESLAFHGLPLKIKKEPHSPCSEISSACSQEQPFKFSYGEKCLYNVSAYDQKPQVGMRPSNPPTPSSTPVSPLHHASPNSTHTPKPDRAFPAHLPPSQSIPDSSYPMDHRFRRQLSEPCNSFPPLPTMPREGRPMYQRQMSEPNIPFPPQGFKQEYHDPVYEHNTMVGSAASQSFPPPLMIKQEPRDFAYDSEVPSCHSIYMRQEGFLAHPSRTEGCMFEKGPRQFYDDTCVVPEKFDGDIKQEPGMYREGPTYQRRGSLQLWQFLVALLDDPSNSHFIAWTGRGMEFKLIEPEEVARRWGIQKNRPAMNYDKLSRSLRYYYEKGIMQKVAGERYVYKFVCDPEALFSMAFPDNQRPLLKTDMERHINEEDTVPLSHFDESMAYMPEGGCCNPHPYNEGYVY
Sequence of ETV6 (P41212 whole entry): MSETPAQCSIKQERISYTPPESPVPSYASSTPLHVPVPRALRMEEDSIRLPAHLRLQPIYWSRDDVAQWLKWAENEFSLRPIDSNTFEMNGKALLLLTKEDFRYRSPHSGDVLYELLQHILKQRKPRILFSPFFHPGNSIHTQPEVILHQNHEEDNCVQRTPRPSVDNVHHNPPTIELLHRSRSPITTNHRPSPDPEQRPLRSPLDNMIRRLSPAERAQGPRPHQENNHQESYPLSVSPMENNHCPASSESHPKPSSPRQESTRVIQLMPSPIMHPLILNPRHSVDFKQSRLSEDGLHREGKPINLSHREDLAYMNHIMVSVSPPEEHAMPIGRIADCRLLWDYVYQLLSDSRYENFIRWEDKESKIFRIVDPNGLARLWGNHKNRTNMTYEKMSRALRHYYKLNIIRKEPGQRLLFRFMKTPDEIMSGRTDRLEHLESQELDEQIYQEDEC
Sequence of HSF1 (Q00613 whole entry): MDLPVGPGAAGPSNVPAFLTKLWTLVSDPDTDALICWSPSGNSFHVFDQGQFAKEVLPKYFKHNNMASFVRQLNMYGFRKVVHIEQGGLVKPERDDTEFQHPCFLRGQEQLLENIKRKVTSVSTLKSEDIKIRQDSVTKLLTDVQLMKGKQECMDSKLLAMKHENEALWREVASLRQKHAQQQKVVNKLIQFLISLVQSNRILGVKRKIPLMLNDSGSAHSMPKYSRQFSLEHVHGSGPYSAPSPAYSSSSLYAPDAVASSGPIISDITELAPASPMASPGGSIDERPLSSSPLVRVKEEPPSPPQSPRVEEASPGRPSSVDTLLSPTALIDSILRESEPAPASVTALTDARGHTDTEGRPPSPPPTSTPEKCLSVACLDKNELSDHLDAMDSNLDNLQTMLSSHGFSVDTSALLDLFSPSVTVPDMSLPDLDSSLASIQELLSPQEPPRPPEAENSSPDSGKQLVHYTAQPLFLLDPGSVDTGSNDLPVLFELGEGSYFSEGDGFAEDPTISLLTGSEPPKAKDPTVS
Sequence of ELF4 (Q99607 whole entry): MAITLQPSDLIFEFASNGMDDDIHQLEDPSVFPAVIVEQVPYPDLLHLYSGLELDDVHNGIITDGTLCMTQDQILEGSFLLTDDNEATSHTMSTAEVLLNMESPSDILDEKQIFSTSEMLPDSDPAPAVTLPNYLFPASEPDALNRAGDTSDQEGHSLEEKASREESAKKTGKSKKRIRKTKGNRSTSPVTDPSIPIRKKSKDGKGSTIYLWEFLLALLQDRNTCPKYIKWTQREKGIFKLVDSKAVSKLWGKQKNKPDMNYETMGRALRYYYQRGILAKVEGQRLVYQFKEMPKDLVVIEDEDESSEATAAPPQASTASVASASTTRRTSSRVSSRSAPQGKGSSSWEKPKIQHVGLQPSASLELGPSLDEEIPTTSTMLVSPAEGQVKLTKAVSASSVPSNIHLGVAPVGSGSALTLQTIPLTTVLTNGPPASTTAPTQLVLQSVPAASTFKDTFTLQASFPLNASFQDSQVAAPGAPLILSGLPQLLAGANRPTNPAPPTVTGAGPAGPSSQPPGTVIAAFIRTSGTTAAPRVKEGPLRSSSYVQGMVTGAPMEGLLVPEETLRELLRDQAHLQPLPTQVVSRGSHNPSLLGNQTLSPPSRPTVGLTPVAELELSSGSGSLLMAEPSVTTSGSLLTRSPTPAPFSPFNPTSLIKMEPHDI
Sequence of ETV5 (P41161 whole entry): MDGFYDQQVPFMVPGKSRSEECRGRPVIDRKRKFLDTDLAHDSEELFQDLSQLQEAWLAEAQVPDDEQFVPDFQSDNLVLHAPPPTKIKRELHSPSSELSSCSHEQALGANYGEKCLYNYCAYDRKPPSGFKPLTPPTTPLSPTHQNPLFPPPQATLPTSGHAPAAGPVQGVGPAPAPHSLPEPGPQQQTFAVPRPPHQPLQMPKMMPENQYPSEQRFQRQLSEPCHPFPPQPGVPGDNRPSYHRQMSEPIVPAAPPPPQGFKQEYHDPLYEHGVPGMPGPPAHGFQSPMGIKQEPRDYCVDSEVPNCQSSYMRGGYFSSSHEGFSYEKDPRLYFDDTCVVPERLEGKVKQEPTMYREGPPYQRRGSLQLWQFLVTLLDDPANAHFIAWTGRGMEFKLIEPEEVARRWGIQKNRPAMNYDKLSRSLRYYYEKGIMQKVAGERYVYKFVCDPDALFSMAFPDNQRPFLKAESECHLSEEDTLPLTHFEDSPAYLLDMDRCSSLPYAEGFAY

On to TTGATG, for which the binding signal with FEV was 1.52 fold enrichment (6-mer frequency, TF over GST control); with ETV5, 1.73 fold enrichment (6-mer frequency, TF over GST control); with HSF1 it was 1.43 fold enrichment (6-mer frequency, TF over GST control); with SPIC, 1.59 fold enrichment (6-mer frequency, TF over GST control); with ELF4 it was 1.63 fold enrichment (6-mer frequency, TF over GST control); with ELK4 it was 1.52 fold enrichment (6-mer frequency, TF over GST control). The binding signal in the assay with ETV2 is 1.53 fold enrichment (6-mer frequency, TF over GST control); in the assay with ELF3, 1.81 fold enrichment (6-mer frequency, TF over GST control); with CRX it was 1.5 fold enrichment (6-mer frequency, TF over GST control); in the assay with ETV1 it was 1.67 fold enrichment (6-mer frequency, TF over GST control); with ERF it was 1.66 fold enrichment (6-mer frequency, TF over GST control); in the assay with ETV3L it was 1.59 fold enrichment (6-mer frequency, TF over GST control). Also, the binding signal with ETS2 is 1.58 fold enrichment (6-mer frequency, TF over GST control); in the assay with SPDEF, 1.51 fold enrichment (6-mer frequency, TF over GST control); with ETV7, 1.45 fold enrichment (6-mer frequency, TF over GST control); with ELF5, 1.6 fold enrichment (6-mer frequency, TF over GST control); with ETV3, 1.43 fold enrichment (6-mer frequency, TF over GST control); with ETV6, 1.57 fold enrichment (6-mer frequency, TF over GST control).
